Data on twelve molecules can be found in PubChem BioAssay.

Assay [1] concerns Plasmodium falciparum Sir2 (PF13_0152, Sir2A). The assay can be described thus: Plasmodium falciparum Sir2A binding compounds – biochemical, small-molecule microarray, 635 nm fluorescence, primary screen (AID 1098).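 Further: score merges spot fluorescence intensity with its signal-to-noise ratio.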 The following applies: fluorescence 635 nm, higher = more signal.
Assay [2] in a line: probe aDKK1 binding to arrayed compounds – biochemical, biotinylated probe, 635/667 nm fluorescence, primary screen (AID 1099).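 Further: score merges 667nm spot fluorescence with signal to noise across triplicate slides; reference of the scale not given here.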 The following applies: small-molecule microarray, higher = more signal.
Assay [3] can be described thus: probe aCHRDL2 binding to arrayed compounds – biochemical, biotinylated probe, 635/667 nm fluorescence, primary screen (AID 1100). The conditions noted are these: small-molecule microarray, higher = more signal.
Assay [4] in a line: change in splice reporter luminescence, either direction, cell-based, HEK293, spliceosome inhibition project, primary screen (AID 1101).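 Further: HEK293 cells carrying a splicing-competent luciferase reporter gene; test concentration not given here.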 The conditions noted are these: HEK293 splicing luciferase reporter, 24 h, higher = more signal, called active from +8 up or from −8 down. For orientation: In a reporter assay the amount or activity of a reporter protein is the signal.
Assay [5] deals with Fibroblast growth factor 10 (Homo sapiens) (UniProt O15520). The assay can be described thus: compounds binding fibroblast growth factor 10 – biochemical, small-molecule microarray, 635 nm fluorescence, primary screen (AID 1102). The following applies: FGF10 binding, fluorescence 635 nm, higher = more signal.
Assay [6] has as its system glycogen synthase kinase-3 (GSK3A per assay name; protocol says GSK3B). Briefly: compounds binding glycogen synthase kinase-3 – biochemical, small-molecule microarray, 635 nm fluorescence, GSK3A, primary screen (AID 1103). Further: the record names both GSK3A and GSK3B. The following applies: fluorescence 635 nm, higher = more signal.
For assay [7], the target named is Epidermal growth factor receptor (Homo sapiens) (UniProt P00533). Briefly: compounds binding epidermal growth factor receptor – biochemical, small-molecule microarray, 635 nm fluorescence, primary screen (AID 1104).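 Further: score merges 667 nm emission intensity with spot signal to noise over triplicate slides.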 The following applies: EGFR binding, higher = more signal.
Assay [8] has as its target Follistatin-related protein 3 (Homo sapiens) (UniProt O95633). The assay can be described thus: compounds binding follistatin-related protein 3 – biochemical, small-molecule microarray, 635 nm fluorescence, primary screen (AID 1105).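 Further: score merges emission near 667 nm and signal to noise per printed spot across three slides.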 The conditions noted are these: FSTL3 binding, higher = more signal.
For assay [9], the target named is Dickkopf-related protein 1 (Homo sapiens) (UniProt O94907). Briefly: small molecules binding DKK1 protein – biochemical, small-molecule microarray, 635 nm fluorescence scan, primary screen (AID 1106).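 Further: score merges emission near 667 nm with signal to noise over three replicate slides.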 The conditions noted are these: higher = more signal.
Assay [10] has as its system Inhibin beta A chain (activin A). The assay can be described thus: small molecules binding activin A – biochemical, small-molecule microarray, 635 nm fluorescence scan, primary screen (AID 1107).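 Further: mouse activin A protein probed at 4.33 µg/mL on printed slides; score merges bound-protein fluorescence near 667 nm with spot signal-to-noise.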 The conditions noted are these: INHBA, higher = more signal.

Active and inactive are the calls of the source.

Epidermal growth factor receptor (Homo sapiens), sequence (P00533 whole entry, looked up): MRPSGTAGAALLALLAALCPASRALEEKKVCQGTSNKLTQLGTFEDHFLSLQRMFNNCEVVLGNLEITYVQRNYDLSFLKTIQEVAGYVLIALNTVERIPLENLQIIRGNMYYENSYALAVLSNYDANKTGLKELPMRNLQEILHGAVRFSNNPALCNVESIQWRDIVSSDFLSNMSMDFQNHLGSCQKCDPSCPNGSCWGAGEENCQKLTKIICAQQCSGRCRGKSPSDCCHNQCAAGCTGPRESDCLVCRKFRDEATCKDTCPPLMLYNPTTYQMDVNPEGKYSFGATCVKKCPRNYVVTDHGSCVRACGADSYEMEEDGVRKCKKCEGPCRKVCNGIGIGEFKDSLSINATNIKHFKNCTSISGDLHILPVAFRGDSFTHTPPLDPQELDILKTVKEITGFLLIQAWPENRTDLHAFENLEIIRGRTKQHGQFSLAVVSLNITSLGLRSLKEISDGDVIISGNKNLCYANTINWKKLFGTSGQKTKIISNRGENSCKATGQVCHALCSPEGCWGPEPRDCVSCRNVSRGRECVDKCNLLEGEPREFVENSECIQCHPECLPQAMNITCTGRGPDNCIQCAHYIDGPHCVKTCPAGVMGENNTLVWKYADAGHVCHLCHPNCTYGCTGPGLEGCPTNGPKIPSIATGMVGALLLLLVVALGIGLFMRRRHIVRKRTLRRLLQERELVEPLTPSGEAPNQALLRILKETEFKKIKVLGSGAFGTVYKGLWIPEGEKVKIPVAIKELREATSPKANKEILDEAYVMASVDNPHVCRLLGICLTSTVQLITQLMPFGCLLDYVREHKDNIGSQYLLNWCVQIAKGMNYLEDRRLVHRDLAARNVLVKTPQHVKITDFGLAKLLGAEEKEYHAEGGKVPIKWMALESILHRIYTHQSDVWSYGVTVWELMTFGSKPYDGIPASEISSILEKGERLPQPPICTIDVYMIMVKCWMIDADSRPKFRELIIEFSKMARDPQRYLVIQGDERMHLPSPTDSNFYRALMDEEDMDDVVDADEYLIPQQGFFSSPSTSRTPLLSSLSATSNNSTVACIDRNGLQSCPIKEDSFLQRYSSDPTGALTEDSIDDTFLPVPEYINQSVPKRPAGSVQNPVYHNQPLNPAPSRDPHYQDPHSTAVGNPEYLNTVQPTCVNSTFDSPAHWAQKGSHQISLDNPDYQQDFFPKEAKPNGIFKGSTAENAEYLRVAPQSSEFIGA
Fibroblast growth factor 10 (Homo sapiens), sequence (O15520 whole entry, looked up): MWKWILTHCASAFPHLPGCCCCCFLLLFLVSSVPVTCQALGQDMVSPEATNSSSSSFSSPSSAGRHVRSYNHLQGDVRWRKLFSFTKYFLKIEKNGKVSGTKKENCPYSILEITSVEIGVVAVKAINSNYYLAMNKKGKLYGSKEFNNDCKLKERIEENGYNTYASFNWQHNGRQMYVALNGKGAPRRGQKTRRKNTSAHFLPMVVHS
Dickkopf-related protein 1 (Homo sapiens), sequence (O94907 whole entry, looked up): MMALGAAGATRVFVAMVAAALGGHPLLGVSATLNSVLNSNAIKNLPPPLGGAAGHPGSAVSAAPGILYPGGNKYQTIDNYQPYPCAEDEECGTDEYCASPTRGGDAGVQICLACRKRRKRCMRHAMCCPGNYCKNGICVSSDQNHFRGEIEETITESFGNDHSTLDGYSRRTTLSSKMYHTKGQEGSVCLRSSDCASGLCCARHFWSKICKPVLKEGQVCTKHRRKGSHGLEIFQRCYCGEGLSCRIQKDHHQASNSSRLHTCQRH
Follistatin-related protein 3 (Homo sapiens), sequence (O95633 whole entry, looked up): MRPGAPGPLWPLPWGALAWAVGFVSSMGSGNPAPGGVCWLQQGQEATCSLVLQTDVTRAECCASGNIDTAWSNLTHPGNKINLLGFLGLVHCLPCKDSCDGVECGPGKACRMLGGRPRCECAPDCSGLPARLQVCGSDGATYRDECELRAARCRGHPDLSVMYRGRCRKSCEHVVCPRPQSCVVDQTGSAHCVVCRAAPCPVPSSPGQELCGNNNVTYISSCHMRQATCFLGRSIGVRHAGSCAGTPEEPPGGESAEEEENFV

With `COC(=O)[C@@]1(Cc2ccccc2)[C@H]2c3cc(C(=O)N4CCCC4)n(Cc4cc(F)cc5c4OCOC5)c3C[C@H]2CN1C(=O)c1ccccc1`, the composite z-score in assay [1] is 1.54; in assay [2], 0.513; in assay [3] it was 1.1; in assay [5], 1.22; in [6], 0.0232; in [7], -0.12. In addition, the values for the composite z-score in [8], in [9] and in assay [10] were 0.286, -0.66 and 0.538, respectively. In assay [4], the z-score was -0.955 (inactive).
For the molecule `COCC(=C=CC[C@H](O)c1ccc(OCCO)cc1)C[C@H](O)COCc1ccccc1`, the composite z-score in [1] is 1.56; in assay [2] it was -0.199; in assay [3], -0.228; in assay [5], 0.605; in [6], 0.351; in [7] it was 0.291. Further, the composite z-score in assay [8] worked out at 0.944; in assay [9] it was 0.462; in assay [10], 0.928. Besides, the z-score in assay [4] was -1.11 (inactive).
`CCOc1cc(C(O)C2C=CC3C(=O)N(C4CCCCC4)C(=O)C3N2Nc2ccc(OC)cc2)ccc1O` (stereo not given): the composite z-score was 0.692 in assay [1]; -0.0443 in assay [2]; 0.913 in [3]; 0.423 in assay [5]; 1.21 in assay [6]; 0.388 in assay [7]. Also, the composite z-score is 0.741 in assay [8], 0.105 in assay [9] and 0.959 in assay [10]. Besides, the z-score in assay [4] is -0.556 (inactive).
On to `CC(C)(C)OC(=O)CC[C@@]1(C(=O)O)N=C(c2ccc(OCCCO)cc2)O[C@@H]1c1ccccc1`, for which the composite z-score was 0.492 in assay [1]; 0.325 in [2]; 0.824 in assay [3]; -0.0905 in assay [5]; -0.126 in assay [6]; -0.566 in [7]. Also, the composite z-score was -0.294 in [8], -0.646 in [9] and 0.253 in assay [10]. Moreover, the z-score in assay [4] is -0.176 (inactive).
With `NC(=O)N1C(=O)C2C(C1=O)C1C=C(c3ccc(CO)cc3)C2C(C2CC2)N1Cc1sc2ccccc2c1Cl` (stereo not given), the composite z-score in assay [1] is 0.834; in assay [2], -0.0675; in assay [3] it was 0.102; in assay [5], 1.25; in assay [6], 1.12; in [7], 0.553. Besides, the values for the composite z-score in [8], in assay [9] and in assay [10] were 1.21, 0.307 and -0.115, respectively. The z-score in assay [4] is -0.72 (inactive).
Regarding `COC(=O)C(CC#Cc1ccc2c(c1)[C@]1(C(=O)N2)[C@H](C(=O)O)[C@H]2C(=O)O[C@H](c3ccccc3)[C@H](c3ccccc3)N2[C@@H]1c1ccccc1OCCO)C(=O)OC`, the composite z-score is 1.58 in assay [1]; 0.485 in [2]; 0.327 in assay [3]; 1.19 in assay [5]; 1.31 in assay [6]; 0.384 in [7]. Further, the values for the composite z-score in [8], in [9] and in assay [10] were 1.06, 0.337 and 0.194, respectively. The z-score in assay [4] is 0.78 (inactive).
For the molecule `C=C(/C=C/CNS(=O)(=O)c1ccc(C)cc1)[C@H](O)[C@H]1CCCN1S(=O)(=O)c1ccccc1[N+](=O)[O-]`, the composite z-score in assay [1] is 0.61; in assay [2], 0.0684; in [3], 0.0163; in assay [5] it was 0.582; in assay [6], 0.139; in assay [7] it was 0.669. Besides, the figures for the composite z-score in assay [8], in assay [9] and in assay [10] were 0.998, 0.727 and 0.809, respectively. Moreover, in [4], the z-score was -0.112 (inactive).
Regarding `COC(=O)[C@@]1(Cc2ccccc2)[C@H]2c3cc(C(=O)N4CCCC4)[nH]c3C[C@H]2CN1C(=O)c1ccccc1`, the composite z-score is 1.1 in [1]; 0.865 in assay [2]; 0.91 in [3]; -0.486 in assay [5]; 0.0863 in assay [6]; -0.478 in assay [7]. For the same molecule, the composite z-score was -0.444 in assay [8], -0.988 in [9] and 0.916 in [10]. The z-score in assay [4] was -0.0516 (inactive).
For the molecule `C=CCC(OC(C)=O)[C@@H]1[C@@H](N(Cc2ccc(-c3ccccc3)cc2)C(=O)c2cccc3ccccc23)c2cc(OCCCO)ccc2N1C(=O)Cc1ccc2ccccc2c1` (stereo not given in full), the composite z-score in assay [1] was -0.417; in assay [2], 0.122; in assay [3], 0.425; in assay [5], 0.0665; in assay [6] it was -0.202; in assay [7] it was -0.062. Also, the results for the composite z-score in [8], in assay [9] and in assay [10] were -0.0827, -0.169 and 0.796, respectively. Moreover, the z-score in assay [4] was -0.862 (inactive).
Regarding `COC(=O)[C@@]1(Cc2ccc(OC)cc2)[C@H]2c3cc(C(=O)N(C)C)n(Cc4ccccc4)c3C[C@H]2CN1C(=O)c1ccccc1`, the composite z-score in assay [1] is 0.656; in assay [2], 0.268; in assay [3], -0.332; in assay [5], 0.0697; in assay [6], 0.0849; in assay [7], -0.342. Moreover, the figures for the composite z-score in assay [8], in [9] and in assay [10] were -0.0447, -0.128 and 0.825, respectively. Besides, the z-score in assay [4] was -2.28 (inactive).
Take `C[n+]1ccc(CCCO)cc1`: the composite z-score in assay [1] is 0.365; in [2], -0.0442; in assay [3], 0.0977; in assay [5], 0.113; in assay [6], -0.262; in [7] it was -0.455. Besides, the composite z-score in assay [8] came to 0.0584; in [9], 0.457; in assay [10], 1.57. Moreover, the z-score in assay [4] is -0.164 (inactive).
Regarding `COCCOC(=O)N1C(=O)[C@@]2(c3cc(C#CCC(C(=O)OC)C(=O)OC)ccc31)[C@H](c1ccc(OCCO)cc1)N1[C@H](c3ccccc3)[C@H](c3ccccc3)OC(=O)[C@H]1[C@@H]2C(=O)N1CCN(c2ncccn2)CC1`, the composite z-score was determined as 1.36 in [1]; 0.0926 in assay [2]; 0.233 in assay [3]; 0.994 in assay [5]; 1.07 in assay [6]; 0.517 in [7]. Moreover, the composite z-score worked out at 1.45 in assay [8], 0.637 in [9] and 0.109 in assay [10]. Further, in [4], the z-score is -0.0387 (inactive).
